Sampled rows, rich in hits. Any-hit rate of the full collection: about 2.2%.
HSP90 refold inh = HSP90 refolding inhibition in rabbit reticulocyte lysate. luciferase refolding luminescence, 3 h. inhibition, % at 5.6 µM. 0.91% of 290,000 active. AID 1789;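 active = inhibition above the screen-wide mean plus 3 SD, computed separately per campaign, cut at about 16% in these data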;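 note: 0% = DMSO wells and 100% = 60 µM geldanamycin wells; inhibitors lower the luminescence because luciferase stays unfolded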
TWEAK-Fn14 inh = blocks TWEAK-Fn14 interaction in a reporter cell assay | TWEAK-stimulated Fn14 reporter cells, luciferase luminescence, 8 h | inhibition, % at 10 µM | 2% of 360,000 active; in the data active = inhibition above about 50%
TROY NFkB inh = TROY signaling inhibition | AID 1347056 | inhibition, % at 10 µM | Q293 LMP1-TROYcd NF-kB luciferase reporter, 4 h | 0.98% of 360,000 active;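 active = compounds whose plate-normalised and pattern-corrected inhibition of the luciferase reporter signal at the single screening dose is 50% or more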
LGR2 inh = blocks bursicon-induced cAMP signaling via Drosophila LGR2. HEK293 LGR2, CRE-luciferase, bursicon-stimulated, 4 h. inhibition, % at 9.99 µM. 0.35% of 380,000 active;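 active = drop in luminescence signal, shown as inhibition above about 50% in the replicate tests, limit read from the data, passing the limit was not always enough; inconclusive = probably only some replicates passing the limit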;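 note: agonist challenge used bursicon conditioned medium at about half maximal strength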
Numbers without * were called inactive; ? = inconclusive; / = no result given.

SMILES	HSP90 refold inh	TWEAK-Fn14 inh	TROY NFkB inh	LGR2 inh
O=C(NC1CCCCC1)N1CC(=O)N2[C@H](C1)[C@@H](c1ccc(-c3cccc(F)c3)cc1)[C@@H]2CO	/	/	/	-8
CS(=O)(=O)c1ccc(S(=O)CC(=O)OCc2ccccc2)c([N+](=O)[O-])c1 (stereo not drawn)	-1	90*	56*	/
CC(C)(C)C(=O)NC(NC(=S)Nc1sc2c(c1C#N)CCCC2)C(Cl)(Cl)Cl (stereo not drawn)	-1	-9	59*	/
O=C(Nc1nc2ccccc2s1)c1cccc(S(=O)(=O)N2CCc3ccccc32)c1	8	70*	20	-26
C[C@H](CO)N1C[C@H](C)[C@H](CN(C)C(=O)NC2CCCCC2)Oc2ccc(NC(=O)Nc3cccc4ccccc34)cc2C1=O	/	/	/	16
COc1ccc(C#Cc2ccc3c(c2)O[C@H](CN(C)C(=O)CN2CCOCC2)[C@@H](C)CN([C@H](C)CO)S3(=O)=O)cc1	/	/	/	16
CN(C)CCCNC(=O)C[C@@H]1CC[C@@H](NC(=O)c2ccccc2F)[C@H](CO)O1	/	/	/	3
Cc1ccc(C2=NN(C(=S)Nc3ccccc3)C(c3ccco3)C2)cc1 (stereo not drawn)	7	48	57*	/
O=C(N/N=C1/C(=O)c2cccc3cccc1c23)c1ccc(Cl)cc1	0	106*	-36	/
O=C(Nc1nc(-c2ccc3c(c2)OCCO3)cs1)c1ccc(S(=O)(=O)N2CCCCC2)cc1	5	32	11	27
N#Cc1c(NC(=O)CSc2nc(N)cc(=O)[nH]2)sc2c1CCCCCC2	-1	16	13	-1
O=C(Nc1nc2ccccc2[nH]1)C1CC1	3	-15	-11	-21
C[C@H](NC(=O)C[C@@H]1CC[C@H](NC(=O)C2CC2)[C@@H](CO)O1)c1ccccc1	/	/	/	34
CCCCCCCc1ccc(-c2ccc(O)cc2)nc1	-4	-24	-63	-34
O=C(O)c1cc(O)ccc1NC(=O)C(c1ccccc1)c1ccccc1	-1	110*	61*	4
CSc1ncccc1C(=O)OCC(=O)c1cc(C)n(C)c1C	/	1	-72	/
CC1(C)CC(=O)c2c(-c3cccs3)n[nH]c2C1	5	55*	34	/
N/C(Cc1ccc([N+](=O)[O-])cc1)=N\OC(=O)c1ccc2ccccc2c1	1	-3	59*	/
COc1ccc(-c2ocnc2C(=O)NCc2nn(-c3ccccc3)nc2C)cc1	0	50*	39	18
C[C@H]1CN([C@@H](C)CO)C(=O)c2cccc(NC(=O)Nc3ccc(F)cc3)c2O[C@H]1CN(C)C	/	/	/	-22
CCCC#Cc1cnc2c(c1)C(=O)N([C@@H](C)CO)C[C@@H](C)[C@@H](CN(C)Cc1ccncc1)O2	/	/	/	-8
N#Cc1ccc(Nc2nc(-c3ccc(O)cc3O)cs2)cc1C(F)(F)F	/	86*	67*	/
CCC(C)Nc1nc(CN2CCOCC2)nc2sc3c(c12)CCC3 (stereo not drawn)	3	75*	/	/
C[C@@H]1CCCCO[C@@H](CN(C)S(=O)(=O)c2cn(C)cn2)[C@H](C)CN([C@H](C)CO)C(=O)c2cc(NS(=O)(=O)c3ccccc3)ccc2O1	/	/	/	8
Cc1noc(C)c1NC(=O)Nc1ccc2c(c1)C(=O)N([C@H](C)CO)C[C@@H](C)[C@H](CN(C)S(=O)(=O)c1ccccc1)OCCCC[C@@H](C)O2	/	/	/	0
SMILES	HSP90 refold inh	TWEAK-Fn14 inh	TROY NFkB inh	LGR2 inh
COC(=O)c1ccc(NC(=O)c2nc(S(=O)(=O)Cc3cccc(C)c3)ncc2Cl)cc1	0	72*	76*	6
Cc1sc(N=Nc2ccc(N(C)C)cc2)[n+]([O-])c1C	/	61*	63*	-1
COc1cccc(CNc2ncnc3ccc(-c4c(C)noc4C)cc23)c1	/	79*	30	-8
COC(=O)c1cccc(NC(=O)Nc2ccc(Cl)c(Cl)c2)c1	-7	60*	31	-18
COc1ccc(CN2CC3(C2)CN(Cc2ccc4c(c2)OCO4)[C@@H](CO)c2[nH]c4cc(OC)ccc4c23)cc1	/	/	/	-21
COc1ccc(CCN(C(=S)Nc2ccccc2)C2CC(=O)N(c3ccccc3)C2=O)cc1 (stereo not drawn)	-2	9	2	/
OC1CCC(Nc2ccn3nc(-c4cccc(OCc5ccccc5)c4)cc3n2)CC1 (stereo not drawn)	/	42	35	52*
Cc1noc(C)c1S(=O)(=O)Nc1ccc2c(c1)C(=O)N([C@@H](C)CO)C[C@@H](C)[C@@H](CN(C)Cc1ccncc1)OCCCC[C@@H](C)O2	/	/	/	7
COc1cccc(C=Nc2ccc3c(c2)OCCO3)c1O	12	80*	68*	/
O=[N+]([O-])c1c(NCCCO)cc(SCc2ccco2)c2nonc12	-1	-7	12	-9
COc1ccc(Nc2oc(COc3ccc(OC)cc3)nc2C#N)cc1	1	86*	9	/
O=C(Nc1ccc(N2CCCC2)c(Cl)c1)c1cccnc1	3	83*	/	/
Cc1cc2nc(-c3ccc(SCC(=O)Nc4nccs4)nc3)[nH]c2cc1C	2	-46	-22	-6
COc1cc(OC)cc(C(=O)O/N=C(\N)c2ccccn2)c1	2	-12	-69	/
COc1ccc2c3c(cccc13)C(=O)CC2	5	63*	28	30
Cc1ccc(S(=O)(=O)c2nc(Nc3nccs3)sc2Cl)cc1	2	-30	52*	/
Cc1cc(NCCNC2=CC(=O)CCC2)nc2ccccc12	-1	73*	6	/
Cc1cc(/C=C(\C#N)C(=O)Nc2ccc(F)cc2)c(C)n1-c1ccc(N2CCOCC2)c([N+](=O)[O-])c1	2	53*	38	1
CO[C@@H](CN(C)S(=O)(=O)c1ccc(Cl)cc1)[C@@H](C)CN(Cc1ccccc1Cl)[C@@H](C)CO	/	/	/	-8
O=C(C[C@@H]1C[C@@H]2c3cc(NC(=O)CC4CC4)ccc3O[C@@H]2[C@@H](CO)O1)NCc1ccc2c(c1)OCO2	/	/	/	2
N#CC1=C(N)SC(N)=C(C#N)C1c1ccnc2ccccc12	3	26	13	/
O=C(C1CCCC1)N1CC[C@@H]2[C@H](CO)Nc3ccc(Br)cc3[C@@H]21	/	/	/	-9
COc1ccc(C(=S)N2CCCCC2)cc1Br	2	-13	3	/
CCCOc1ccc(F)cc1-c1cc(C(=O)Nc2ccc(C)c(NS(C)(=O)=O)c2)[nH]n1	/	59*	41	5
Cc1ccc(NC(=O)CNc2cccc(S(=O)(=O)N3CCOCC3)c2)cc1F	/	5	6	0
CN1CCN(C(=O)C[C@H]2C[C@H]3c4cc(NC(=O)c5ccc6c(c5)OCO6)ccc4O[C@H]3[C@@H](CO)O2)CC1	/	/	/	-16
O=C(Cc1ccc(Br)cc1)NC1CCCc2ccccc21 (stereo not drawn)	0	-20	-4	10
CCn1ncc(/C=C/C(=O)c2ccccc2)c1C	-1	53*	-10	-12
O=C(C[C@H]1CC[C@H](NC(=O)Nc2cc(F)ccc2F)[C@H](CO)O1)NCc1ccncn1	/	/	/	6

Compound activity as filed in PubChem BioAssay.
